In publication PMC5540273 (PLoS ONE, 2017):

Test system: MUSK
Conditions: concentration: 1 μM, replicates: in singlicate; n = 1
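Further: KINOMEscan kinase panel screen.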

First: Cl.Nc1ncnc2occ(-c3ccc(NC(=O)Nc4cc(C(F)(F)F)ccc4F)cc3)c12 [SB-707548]
Second: COC(=O)Nc1nc2cc(Oc3ccc(NC(=O)Nc4cc(F)ccc4F)cc3)ccc2[nH]1.Cl [GW701424]
The “%Inh” value of the first is higher: 100% for the first, 99.1% for the second.

Going from `Fc1ccc(-c2ncn(CCCN3CCOCC3)c2-c2cccnc2)cc1` [SB-211743] to `Nc1nccc(-c2c(-c3ccc(F)cc3)ncn2C2CCN(CC(F)(F)F)CC2)n1` [SB-236560], the “%Inh” value rises from 20% to 22%.

`CCCCCc1nc2c(N)ncnc2n1CCCCC` [SKF-97255] and `CSc1ccc(-c2cc3ncnc(SCC(=O)O)c3s2)cc1` are the same in “%Inh” value: 0% for the first, 0% for the second.

`c1ccc(-c2cc(-c3c[nH]nc3-c3ccccn3)ccn2)cc1` [GW576604] and `CN(C(=O)c1ccc(-c2cc(-c3c[nH]nc3-c3ccccn3)ccn2)cc1)C1CCOCC1` [GW810083] are the same in “%Inh” value: 0% for the first, 0% for the second.

Going from `Cl.Cl.Cl.Fc1ccc(-c2ncn(C3CCNCC3)c2-c2ccnc(Nc3ccccc3)n2)cc1` [SB-238039] to `O=C(Nc1cccc(-c2nn3ncccc3c2-c2ccnc(Nc3cccc(C(F)(F)F)c3)n2)c1)c1c(F)cccc1F` [GSK299495], the “%Inh” value rises from 0% to 26%.

Compared with `COc1ccc(Nc2nccc(N3CCC(NC(=O)Nc4cccc(C(C)=O)c4)C3)n2)cc1` (centres unmarked) [GSK1379731], `O=C(NCCCN1CCOCC1)c1cccc(Nc2nccc(Nc3ccc(Oc4ccccc4)cc3)n2)c1` [GW663929] is lower in “%Inh” value: 3% for the first, 2% for the second.

First: CCc1nc(-c2cccc(C)c2)c(-c2ccnc(NCc3ccccc3)c2)s1
Second: Cc1cccc(-c2nc(-c3ccc(S(C)(=O)=O)cc3)sc2-c2ccncc2)c1
The “%Inh” value of the first is higher: 12% for the first, 0% for the second.

`CC(C)(CN)c1nc(-c2ccc(Cl)c(O)c2)c(-c2ccncc2)[nH]1.O=C(O)C(F)(F)F` [SB-477794] and `Fc1ccc(-c2nn3c(OCC(F)(F)F)cccc3c2-c2ccncc2)cc1` [GW514784] are the same in “%Inh” value: 0% for the first, 0% for the second.

First: CN1c2ccc(CNc3ccc(F)cc3)cc2-c2c(cnn2C)S1(=O)=O
Second: CN1c2ccc(NCc3ccc(F)cc3)cc2-c2c(cnn2C)S1(=O)=O
The “%Inh” value of the first is lower: 0% for the first, 3% for the second.

First: N#Cc1c(N2CCOCC2)sc(-c2ccn[nH]2)c1-c1ccc(Cl)cc1
Second: Cc1cn2c(=O)cc(N3CCOCC3)nc2n1Cc1cccc(Cl)c1Cl [GSK2334006]
The “%Inh” value of the first is lower: 0% for the first, 27% for the second.

`O=C1Cc2cc(Nc3nc(NCc4cccc(S(=O)(=O)C(F)(F)F)c4)ncc3C(F)(F)F)ccc2N1` and `NCC(NC(=O)c1cc(-c2cn[nH]c2)c(-c2ccnc3[nH]ccc23)s1)c1ccccc1.O=C(O)C(F)(F)F.O=C(O)C(F)(F)F` (centres unmarked) [GSK1325775] are the same in “%Inh” value: 0% for the first, 0% for the second.

Compared with `[2H]C([2H])(c1cccc(C(F)(F)F)c1C)n1ccn2c(=O)nc(N3CCOCC3)cc12` [GSK2336394], `O=c1cc(N2CCOCC2)nc2n(Cc3cccc(C(F)(F)F)c3)ccn12` [GSK2297543] is lower in “%Inh” value: 8% for the first, 3% for the second.

`COc1cc2c(cc1OCCN1CCN(C)CC1)ncc1c3ccc(C#N)cc3[nH]c21` and `NS(=O)(=O)c1cccc(-c2ccc3ncc(N4CCOCC4)nc3c2)c1` [GSK1535721] are the same in “%Inh” value: 0% for the first, 0% for the second.

First: COCCNC(=O)c1ccc(-c2cc(C(=O)NC3CC3)cc(F)c2C)cc1 [GW868318]
Second: Cc1ccc(C(=O)NCC(N)=O)cc1-n1c(C)cc(OCc2ccc(F)cc2F)c(Br)c1=O
The “%Inh” value of the first is higher: 28% for the first, 0% for the second.

First: C[C@@H](Oc1cc(-n2cnc3ccc(NC(=O)NC(C)(C)C)cc32)sc1C(N)=O)c1ccccc1Cl [GSK346294]
Second: Cc1cccc(-c2nc(Nc3ccc4ncsc4c3)c3ccccc3n2)n1 [GW867588]
The “%Inh” value of the first is higher: 6% for the first, 0% for the second.

`Cl.Oc1cccc(Nc2ccnc3cc(-c4ccncc4)ccc23)c1` [GW494601] and `Cc1nnc(-c2ccc(C)c(-c3ccc(C(=O)Nc4ccc(NS(C)(=O)=O)cc4)cc3)c2)o1` [GW702865] are the same in “%Inh” value: 0% for the first, 0% for the second.

`O=c1cc(N2CCOCC2)nc2n(Cc3cccc4ccccc34)ccn12` [GSK2333389] and `O=c1cc(N2CCOCC2)nc2n(Cc3cccc(Cl)c3Cl)c(C3CC3)nn12` [GSK2358994] are the same in “%Inh” value: 0% for the first, 0% for the second.

With `Cc1nnc(-c2ccc3occ(-c4ccc(C(C)O)cc4)c3c2)o1` (centres unmarked) the “%Inh” value was 4%.

Test system: MYLK2
Conditions: concentration: 1 μM, replicates: in singlicate; n = 1

Compared with `Cl.Nc1ncnc2occ(-c3ccc(NC(=O)Nc4cc(C(F)(F)F)ccc4F)cc3)c12` [SB-707548], `COC(=O)Nc1nc2cc(Oc3ccc(NC(=O)Nc4cc(F)ccc4F)cc3)ccc2[nH]1.Cl` [GW701424] is lower in “%Inh” value: 37% for the first, 0% for the second.

First: Fc1ccc(-c2ncn(CCCN3CCOCC3)c2-c2cccnc2)cc1 [SB-211743]
Second: Nc1nccc(-c2c(-c3ccc(F)cc3)ncn2C2CCN(CC(F)(F)F)CC2)n1 [SB-236560]
The “%Inh” value of the first is higher: 1% for the first, 0% for the second.

First: CCCCCc1nc2c(N)ncnc2n1CCCCC [SKF-97255]
Second: CSc1ccc(-c2cc3ncnc(SCC(=O)O)c3s2)cc1
The “%Inh” value of the first is higher: 6% for the first, 0% for the second.

First: c1ccc(-c2cc(-c3c[nH]nc3-c3ccccn3)ccn2)cc1 [GW576604]
Second: CN(C(=O)c1ccc(-c2cc(-c3c[nH]nc3-c3ccccn3)ccn2)cc1)C1CCOCC1 [GW810083]
The “%Inh” value of the first is higher: 3% for the first, 0% for the second.

`COc1ccc(Nc2nccc(N3CCC(NC(=O)Nc4cccc(C(C)=O)c4)C3)n2)cc1` (centres unmarked) [GSK1379731] and `O=C(NCCCN1CCOCC1)c1cccc(Nc2nccc(Nc3ccc(Oc4ccccc4)cc3)n2)c1` [GW663929] are the same in “%Inh” value: 0% for the first, 0% for the second.

`CCc1nc(-c2cccc(C)c2)c(-c2ccnc(NCc3ccccc3)c2)s1` and `Cc1cccc(-c2nc(-c3ccc(S(C)(=O)=O)cc3)sc2-c2ccncc2)c1` are the same in “%Inh” value: 0% for the first, 0% for the second.

`CN1c2ccc(CNc3ccc(F)cc3)cc2-c2c(cnn2C)S1(=O)=O` and `CN1c2ccc(NCc3ccc(F)cc3)cc2-c2c(cnn2C)S1(=O)=O` are the same in “%Inh” value: 0% for the first, 0% for the second.

Going from `N#Cc1c(N2CCOCC2)sc(-c2ccn[nH]2)c1-c1ccc(Cl)cc1` to `Cc1cn2c(=O)cc(N3CCOCC3)nc2n1Cc1cccc(Cl)c1Cl` [GSK2334006], the “%Inh” value rises from 8% to 32%.

First: O=C1Cc2cc(Nc3nc(NCc4cccc(S(=O)(=O)C(F)(F)F)c4)ncc3C(F)(F)F)ccc2N1
Second: NCC(NC(=O)c1cc(-c2cn[nH]c2)c(-c2ccnc3[nH]ccc23)s1)c1ccccc1.O=C(O)C(F)(F)F.O=C(O)C(F)(F)F (centres unmarked) [GSK1325775]
The “%Inh” value of the first is lower: 0% for the first, 45% for the second.

`[2H]C([2H])(c1cccc(C(F)(F)F)c1C)n1ccn2c(=O)nc(N3CCOCC3)cc12` [GSK2336394] and `O=c1cc(N2CCOCC2)nc2n(Cc3cccc(C(F)(F)F)c3)ccn12` [GSK2297543] are the same in “%Inh” value: 0% for the first, 0% for the second.

Going from `COc1cc2c(cc1OCCN1CCN(C)CC1)ncc1c3ccc(C#N)cc3[nH]c21` to `NS(=O)(=O)c1cccc(-c2ccc3ncc(N4CCOCC4)nc3c2)c1` [GSK1535721], the “%Inh” value falls from 72% to 0%.

First: COCCNC(=O)c1ccc(-c2cc(C(=O)NC3CC3)cc(F)c2C)cc1 [GW868318]
Second: Cc1ccc(C(=O)NCC(N)=O)cc1-n1c(C)cc(OCc2ccc(F)cc2F)c(Br)c1=O
The “%Inh” value of the first is lower: 1% for the first, 12% for the second.

First: Fc1ccc(-c2nn3c(OCC(F)(F)F)cccc3c2-c2ccncc2)cc1 [GW514784]
Second: Cl.Oc1cccc(Nc2ccnc3cc(-c4ccncc4)ccc23)c1 [GW494601]
The “%Inh” value of the first is lower: 1% for the first, 24% for the second.

`C[C@@H](Oc1cc(-n2cnc3ccc(NC(=O)NC(C)(C)C)cc32)sc1C(N)=O)c1ccccc1Cl` [GSK346294] and `Cc1cccc(-c2nc(Nc3ccc4ncsc4c3)c3ccccc3n2)n1` [GW867588] are the same in “%Inh” value: 0% for the first, 0% for the second.

`O=c1cc(N2CCOCC2)nc2n(Cc3cccc4ccccc34)ccn12` [GSK2333389] and `O=c1cc(N2CCOCC2)nc2n(Cc3cccc(Cl)c3Cl)c(C3CC3)nn12` [GSK2358994] are the same in “%Inh” value: 0% for the first, 0% for the second.

Compared with `Cc1nnc(-c2ccc(C)c(-c3ccc(C(=O)Nc4ccc(NS(C)(=O)=O)cc4)cc3)c2)o1` [GW702865], `Cc1nnc(-c2ccc3occ(-c4ccc(C(C)O)cc4)c3c2)o1` (centres unmarked) is higher in “%Inh” value: 0% for the first, 14% for the second.

`O=C(Nc1cccc(-c2nn3ncccc3c2-c2ccnc(Nc3cccc(C(F)(F)F)c3)n2)c1)c1c(F)cccc1F` [GSK299495] was tested, and the “%Inh” value was 0%.
